Assay results: the supplement of paper PMC11624193, “Coupling cellular drug-target engagement to downstream pharmacology with CeTEAM” (Nature Communications, 2024)
Where a name gives a salt, the structure may show the parent alone. Values without a mark were called inactive.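 The calls were made as follows: active = log2 fold change beyond 2 SD from the library mean after excluding viability outliers; inactive = within 2 SD.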

molecular target: PARP1 L713F-nLuc biosensor (HCT116) (UniProt P09874); assay: PARP1 L713F-nLuc/akaLuc ratio relative to DMSO control (biosensor stabilization) (fold change); higher = more PARP1 biosensor stabilization (target engagement / stabilizer), active = hit call of the paper; conditions: stock concentration (mM; final µM = stock mM x 1): 2; 24 h
Sequence (P09874 whole entry L713F, looked up): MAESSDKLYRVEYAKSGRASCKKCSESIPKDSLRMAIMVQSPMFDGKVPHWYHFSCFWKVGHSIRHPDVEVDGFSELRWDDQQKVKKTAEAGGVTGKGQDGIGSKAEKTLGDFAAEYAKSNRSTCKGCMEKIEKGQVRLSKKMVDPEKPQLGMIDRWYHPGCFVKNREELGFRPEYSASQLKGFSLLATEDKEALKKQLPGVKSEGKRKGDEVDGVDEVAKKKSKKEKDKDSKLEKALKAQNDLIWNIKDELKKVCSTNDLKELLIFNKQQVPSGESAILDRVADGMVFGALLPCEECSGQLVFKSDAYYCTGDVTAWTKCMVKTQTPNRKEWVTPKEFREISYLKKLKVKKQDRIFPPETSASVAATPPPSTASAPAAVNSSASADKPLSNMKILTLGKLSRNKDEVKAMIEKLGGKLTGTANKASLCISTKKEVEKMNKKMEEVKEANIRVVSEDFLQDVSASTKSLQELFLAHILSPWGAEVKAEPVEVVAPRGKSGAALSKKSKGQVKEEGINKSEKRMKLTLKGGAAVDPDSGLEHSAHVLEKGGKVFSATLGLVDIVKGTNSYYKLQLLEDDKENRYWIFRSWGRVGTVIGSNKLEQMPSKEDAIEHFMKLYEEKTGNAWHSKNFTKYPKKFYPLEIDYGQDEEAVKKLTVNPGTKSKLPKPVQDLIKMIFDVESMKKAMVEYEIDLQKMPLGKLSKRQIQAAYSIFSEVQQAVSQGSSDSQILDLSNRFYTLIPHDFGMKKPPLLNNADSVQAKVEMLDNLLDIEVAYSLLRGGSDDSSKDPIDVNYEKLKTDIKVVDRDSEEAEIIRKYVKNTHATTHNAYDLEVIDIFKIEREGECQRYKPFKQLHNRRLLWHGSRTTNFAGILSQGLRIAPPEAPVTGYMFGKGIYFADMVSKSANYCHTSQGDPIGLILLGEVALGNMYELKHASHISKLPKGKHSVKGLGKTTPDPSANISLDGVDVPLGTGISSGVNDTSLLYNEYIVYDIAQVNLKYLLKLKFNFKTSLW

SMILES	PARP1 L713F-nLuc/akaLuc ratio
Cn1cc(-c2ccc(F)c(C(F)(F)F)c2)nc1C1CCN(c2ncnc3[nH]ncc23)CC1	0.945
CNC(=O)c1ccc(-c2cnc3ncc(Cc4ccc5ncccc5c4)n3n2)cc1F	0.95
Cc1cc(C)c(CNC(=O)c2cc(-c3ccc(CN4CCOCC4)cc3)cc3c2cnn3C2CCCC2)c(=O)[nH]1	1.45

same assay, conditions: stock concentration (mM; final µM = stock mM x 1): 10; 24 h

SMILES	PARP1 L713F-nLuc/akaLuc ratio
N#Cc1c(N2CCCC2)nc(N)c2c(N)nc(N3CCCC3)cc12	1.1
CNC[C@@H](O)COc1ccc(Cl)c(-c2nc(-c3c(C)noc3C)c(C)c(N3CC4(CCN(C(=O)OC)CC4)C3)n2)c1	0.955
COc1cc2c(Nc3ccc(NC(=O)c4ccccc4)cc3)ncnc2cc1OCCCN1CCOCC1	0.809
CC/C(=C(\c1ccc(O)cc1)c1ccc(OCCN(C)C)cc1)c1ccccc1 [4-Hydroxytamoxifen]	0.97
Cc1cc(Nc2nc(N[C@@H](C)c3ccc(F)cc3)c(C#N)cc2F)n[nH]1	13.6 (active)
CCCCNC(=N)NC(=N)N [Buformin (hydrochloride)]	0.782
N#CC[C@H](C1CCCC1)n1cc(-c2ncnc3[nH]ccc23)cn1 [Ruxolitinib (S enantiomer)]	1.63
COc1ccc(COc2cc3oc(=O)c4cc(C(C)O)ccc4c3cc2OC)cc1 (centres undefined) [Palomid 529 (P529)]	0.578
CC/C(=C(\c1ccccc1)c1ccc(OCCNC)cc1)c1ccccc1 [N-Desmethyltamoxifen (hydrochloride)]	0.968
O=c1[nH]c(Oc2cnn(Cc3ccccc3)c2)nc2cnccc12	0.946
CO[C@H]1C[C@@H]2CC[C@@H](C)[C@@](O)(O2)C(=O)C(=O)N2CCCC[C@H]2C(=O)O[C@H]([C@H](C)C[C@@H]2CC[C@@H](OCCO)[C@H](OC)C2)CC(=O)[C@H](C)/C=C(\C)[C@@H](O)[C@@H](OC)C(=O)[C@H](C)C[C@H](C)/C=C/C=C/C=C/1C [Everolimus (RAD001)]	0.669
CNCc1ccc(-c2[nH]c3cc(F)cc4c3c2CCNC4=O)cc1 [Rucaparib (phosphate)]	5.55 (active)
Cc1cc(C)cc(Oc2ccc(CNC(=O)[C@H](C)N)cc2C)c1	1.24
Cc1ccc(C(=O)Nc2cccc(C(F)(F)F)c2)cc1Nc1nc(-c2cccnc2)nc2c1cnn2C	0.656
C=CC(=O)Nc1cccc(Oc2nc(Nc3ccc(N4CCN(C)CC4)cc3)nc3ccsc23)c1	1.03
O=C1NC(=O)/C(=C\c2cccc(C(F)(F)F)c2)S1	0.962
COc1ccc(C(=C2C(=O)Nc3ccccc32)c2ccc(OC)cc2)cc1	0.833
Cn1c(=O)c2c(ncn2CC(=O)O)n(C)c1=O [Acefylline]	0.921
CNc1nc(NC2CCN(Cc3ccc4c(cc(C#N)n4CC45CC(NC=O)(C4)C5)c3C)CC2)c2cc(CC(F)(F)F)sc2n1	1.38
CC(CC(=O)C[C@@H](C)[C@H]1CC(=O)[C@@]2(C)C3=C(C(=O)C[C@]12C)[C@@]1(C)CCC(=O)C(C)(C)[C@@H]1C[C@@H]3O)C(=O)O (some centres undefined) [Ganoderic acid D]	0.929
CCCCNc1ncc(C(=O)NCc2ccc(-n3ccnc3)cc2)c(NC2CCC(O)CC2)n1 (centres undefined)	0.954
COC(=O)c1ccc2c(c1)NC(=O)/C2=C(\Nc1ccc(N(C)C(=O)CN2CCN(C)CC2)cc1)c1ccccc1 [Nintedanib (BIBF 1120)]	0.6
Cc1ccc(-n2nc(C(C)(C)C)cc2NC(=O)Nc2ccc(OCCN3CCOCC3)c3ccccc23)cc1 [Doramapimod (BIRB 796)]	0.671
COc1ccc(NC(=O)c2ccc(NC3=C(C)C(=O)CC3)c(Cl)c2)cc1	0.879
CC(=O)O[C@H]1C(=O)[C@@]2(C)[C@H]([C@H](OC(=O)c3ccccc3)[C@]3(O)C[C@H](OC(=O)[C@H](O)[C@@H](NC(=O)c4ccccc4)c4ccccc4)C(C)=C1C3(C)C)[C@]1(OC(C)=O)CO[C@@H]1C[C@@H]2O [Paclitaxel]	2.97 (active)
Cc1nc(Nc2cnn(C3CCNCC3)c2)nc2c1N(C)C(=O)c1cc3ccccc3cc1N2C	0.761
